From PubChem BioAssay
The source made the active and inactive calls. Unless noted, how the calls were made is not given here.

Assays:
[1] = HepG2 liver cancer cell viability effects, profiling panel, resazurin fluorescence, 24 h, PK04 Diversity Set (AID 1172); settings: higher = more signal
[2] = basal S. cerevisiae growth modulation, no modifier, primary screen, OD600, strain BY4716, 24 h, basal condition (AID 1173); settings: OD600, 24 h, higher = more signal, called active from +8 up or from −8 down
[3] = MM1S myeloma cell viability, profiling panel, resazurin fluorescence, basal, 24 h, PK04 Diversity Set (AID 1174); settings: higher = more signal, called active from +8 up or from −8 down;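 further: MM1S multiple myeloma cell line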
[4] = molecular target: Dihydroorotate dehydrogenase (quinone), mitochondrial (Plasmodium falciparum (isolate 3D7)) (UniProt Q08210); experiment: PfDHODH enzyme inhibitors, primary screen, biochemical, C-terminal His tag, absorbance 600 nm (AID 1175); settings: DCIP absorbance 600 nm, higher = more signal, called active from +8 up or from −8 down;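 further: recombinant parasite enzyme with a five histidine tag at its C terminus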
Dihydroorotate dehydrogenase (quinone), mitochondrial (Plasmodium falciparum (isolate 3D7)), sequence (Q08210 whole entry, looked up): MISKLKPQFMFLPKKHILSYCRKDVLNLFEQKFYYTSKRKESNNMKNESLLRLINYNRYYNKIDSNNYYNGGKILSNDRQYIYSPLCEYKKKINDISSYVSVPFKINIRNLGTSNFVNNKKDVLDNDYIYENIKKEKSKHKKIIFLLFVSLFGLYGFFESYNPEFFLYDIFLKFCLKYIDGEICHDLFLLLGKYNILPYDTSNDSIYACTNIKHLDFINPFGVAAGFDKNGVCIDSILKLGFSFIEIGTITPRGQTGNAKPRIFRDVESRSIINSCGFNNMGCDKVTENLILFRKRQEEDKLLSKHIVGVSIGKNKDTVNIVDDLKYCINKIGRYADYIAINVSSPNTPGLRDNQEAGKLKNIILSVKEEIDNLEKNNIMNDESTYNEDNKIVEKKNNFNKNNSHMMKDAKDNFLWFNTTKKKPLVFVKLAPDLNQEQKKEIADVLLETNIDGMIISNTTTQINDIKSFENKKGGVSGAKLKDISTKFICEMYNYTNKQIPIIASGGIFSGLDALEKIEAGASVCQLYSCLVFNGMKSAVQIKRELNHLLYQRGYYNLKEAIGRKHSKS

[5] = P. aeruginosa biofilm formation inhibitors, primary screen, strain PAO1, LB-PBS medium, absorbance 600 nm (AID 1176); settings: P. aeruginosa PAO1 growth/biofilm, A600, 12 h; higher = more signal
[6] = S. cerevisiae RM11-1a growth modifiers, primary screen, strain RM11-1a, OD600, basal, 24 h (AID 1177); settings: OD600, 24 h, higher = more signal, called active from +8 up or from −8 down;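 further: cultures grown under basal conditions with no added stressor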
[7] = E. coli acrAB mutant growth effects, primary screen, E. coli filamentation inducers, strain DRC39, OD650, 24 h (AID 1178); settings: higher = more signal, called active from +8 up or from −8 down;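 further: growth measured as culture turbidity by optical density at 650 nm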
[8] = E. coli acrAB mutant growth effects, primary screen, E. coli filamentation inducers, strain DRC39, OD650, 48 h (AID 1179);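 further: screen aims at cell division blockers that make cells filament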; settings: E. coli DRC39 delta-acrAB growth, higher = more signal, called active from +8 up or from −8 down
[9] = RPMI8226 myeloma cell viability, profiling panel, resazurin fluorescence, basal, 24 h, PK04 Diversity Set (AID 1180); settings: higher = more signal;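 further: RPMI8826 multiple myeloma cell line at 5000 cells per well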
[10] = molecular target: E3 ubiquitin-protein ligase XIAP (Homo sapiens) (UniProt P98170); experiment: XIAP binders, primary screen, biophysical, small-molecule microarray, fluorescence 635 nm (AID 1181); settings: small-molecule microarray binding, higher = more signal;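 further: score merges 667 nm emission and signal to noise over triplicate slides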
E3 ubiquitin-protein ligase XIAP (Homo sapiens), sequence (P98170 whole entry, looked up): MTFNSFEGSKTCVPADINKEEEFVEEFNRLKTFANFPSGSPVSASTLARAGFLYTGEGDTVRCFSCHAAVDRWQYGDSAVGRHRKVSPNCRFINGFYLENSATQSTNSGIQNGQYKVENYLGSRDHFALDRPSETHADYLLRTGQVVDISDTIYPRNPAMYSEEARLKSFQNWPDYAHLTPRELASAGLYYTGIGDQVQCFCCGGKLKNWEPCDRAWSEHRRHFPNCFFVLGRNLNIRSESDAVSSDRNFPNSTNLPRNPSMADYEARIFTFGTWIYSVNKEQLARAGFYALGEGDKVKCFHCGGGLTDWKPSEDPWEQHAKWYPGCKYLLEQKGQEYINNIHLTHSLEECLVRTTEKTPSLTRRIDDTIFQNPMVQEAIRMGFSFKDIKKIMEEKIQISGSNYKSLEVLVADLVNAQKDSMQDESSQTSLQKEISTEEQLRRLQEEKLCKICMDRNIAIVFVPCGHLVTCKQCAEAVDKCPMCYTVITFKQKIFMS

[11] = system: XIP peptide (Xip251-270) binding; experiment: small-molecule binders of XIP peptide, primary screen, biochemical, small-molecule microarray, fluorescence 635/667 nm, 0.1 µg/mL protein (AID 1182); settings: fluorescent protein binding, 635 nm, higher = more signal, called active from +8 up or from −8 down
XIP peptide (Xip251-270) = experiment: small-molecule binders of XIP peptide, primary screen, biochemical, small-molecule microarray, fluorescence 635/667 nm, 0.5 µg/mL protein (AID 1183); settings: small-molecule microarray binding, fluorescence 635 nm; higher = more signal
[12] = Plasmodium falciparum growth inhibition, primary screen, strain 3D7, DAPI fluorescence, 100 nL (AID 1184);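 further: parasites grown inside human red blood cells in medium with human serum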; settings: P. falciparum 3D7 growth, 3 d, higher = more signal
[13] = molecular target: Homeobox protein Hox-A13 (Mus musculus) (UniProt Q62424); experiment: inhibitors of HoxA13-DNA binding, primary screen, biochemical, fluorescence polarization, labeled oligonucleotide (AID 1185); settings: 15 min, higher = more signal, called active from +8 up or from −8 down
Homeobox protein Hox-A13 (Mus musculus), sequence (Q62424 whole entry, looked up): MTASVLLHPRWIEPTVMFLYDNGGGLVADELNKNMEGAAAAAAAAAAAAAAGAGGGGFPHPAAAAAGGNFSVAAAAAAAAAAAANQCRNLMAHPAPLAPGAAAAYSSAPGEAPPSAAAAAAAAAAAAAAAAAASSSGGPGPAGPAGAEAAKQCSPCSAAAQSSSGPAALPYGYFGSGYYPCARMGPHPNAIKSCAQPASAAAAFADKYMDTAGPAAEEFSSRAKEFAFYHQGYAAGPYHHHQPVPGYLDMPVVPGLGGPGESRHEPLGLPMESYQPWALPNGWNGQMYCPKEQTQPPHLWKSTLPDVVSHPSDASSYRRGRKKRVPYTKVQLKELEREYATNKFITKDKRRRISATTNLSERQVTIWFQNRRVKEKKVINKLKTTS

[14] = inhibitors of hydroxyurea-induced Chk1 phosphorylation, primary screen, imaging, HeLa, phospho-Chk1 antibody, percent positive cells (AID 1186); settings: hydroxyurea-induced phospho-Chk1 immunofluorescence imaging, higher = more signal
[15] = inhibitors of hydroxyurea-induced Chk1 phosphorylation, primary screen, imaging, HeLa, phospho-Chk1 nuclear intensity (AID 1187); settings: hydroxyurea-induced phospho-Chk1 immunofluorescence imaging, higher = more signal

Row | SMILES | z-score [1] | z-score [2] | z-score [3] | composite z-score [4] | z-score [5] | z-score [6] | z-score [7] | z-score [8] | z-score [9] | composite z-score [10] | composite z-score [11] | composite z-score (XIP peptide (Xip251-270)) | z-score [12] | z-score [13] | z-score [14] | z-score [15]
1 | CO[C@@H]1COC(=O)CC=C[C@@H](C)[C@H](OC)COC(=O)[C@H](COCc2ccccc2)NC(=O)CC=C[C@H]1C | 0.628 | -1.13 (inactive) | -0.0928 (inactive) | -0.0234 (inactive) | -0.225 (inactive) | -0.47 (inactive) | 0.406 (inactive) | -0.723 (inactive) | 1.35 | 0.17 | 0.025 (inactive) | -0.988 | -0.17 | -1.64 (inactive) |  | 
2 | COc1ccccc1CN1C(=O)c2ccccc2[C@@]2(Cc3ccccc3N(C(C)C)C2=O)[C@@H]1c1ccc(CO)cc1 | -0.643 | 0.439 (inactive) | -0.647 (inactive) | -3.28 (inactive) | 0.376 (inactive) | -1.56 (inactive) | 0.549 (inactive) | 1.14 (inactive) | -0.457 | 0.161 | 0.496 (inactive) | 0.854 | 0.559 | -0.215 (inactive) | -0.014 (inactive) | 0.36 (inactive)
3 | CCCCCCc1nc(CCCc2cc3c(c(CCCCCC)n2)[Si](C(C)C)(C(C)C)O[C@H]3c2ccccc2)cc2c1[Si](C(C)C)(C(C)C)O[C@H]2c1ccccc1 | 0.0054 | 1.33 (inactive) | -0.582 (inactive) | -0.347 (inactive) | 0.0793 (inactive) | -0.879 (inactive) | -0.631 (inactive) | -0.981 (inactive) | -0.465 | -0.117 | 0.285 (inactive) | -0.307 | -0.607 | -2.79 (inactive) | -0.0972 (inactive) | -0.202 (inactive)
4 | COc1ccc(COC(=O)NN=C2C[C@@H](O)[C@@H](O)[C@@H]3[C@@H]4C(=O)N(Cc5ccc6c(c5)OCO6)C(=O)[C@@H]4CC[C@@H]23)cc1 | 0.466 | -0.839 (inactive) | 0.401 (inactive) | -1.68 (inactive) | 2.55 (inactive) | -1.83 (inactive) | -0.459 (inactive) | -0.279 (inactive) | 1.24 | -0.0792 | 0.361 (inactive) | -0.239 | 0.142 | 0.284 (inactive) |  | 
5 | O=C1[C@H]2[C@H]3[C@H](O)[C@H](O)CC(=NO[C@@H]4O[C@H](CO)[C@@H](O)[C@H](O)[C@H]4O)[C@H]3CC[C@H]2C(=O)N1C1CCCCC1 | 0.241 | 0.205 (inactive) | -0.655 (inactive) | 0.26 (inactive) | -0.613 (inactive) | -0.629 (inactive) | 0.411 (inactive) | 0.232 (inactive) | -0.815 | 0.155 | 0.269 (inactive) | 0.653 | 0.418 | -4.7 (inactive) |  | 
6 | O=C1[C@H]2[C@H]3[C@H](O)[C@H](O)CC(=NOCc4ccccc4)[C@H]3CC[C@H]2C(=O)N1c1ccc(F)cc1F | 1.15 | -1.51 (inactive) | -0.254 (inactive) | -0.738 (inactive) | 0.328 (inactive) | -0.645 (inactive) | 0.586 (inactive) | 0.535 (inactive) | 1.28 | 0.104 | -0.0939 (inactive) | 0.159 | -1.08 | 1.02 (inactive) |  | 
7 | CC(C)=CCCC(C)=CCON=C1[C@H]2CCn3c(=O)n(C)c(=O)n3[C@H]2[C@H](O)[C@@H]2O[C@H]12 | -0.653 | -0.777 (inactive) | -2.63 (inactive) | -0.251 (inactive) | -0.543 (inactive) | 0.199 (inactive) | 0.119 (inactive) | 0.214 (inactive) | -0.88 | 0.153 | 0.258 (inactive) | 0.246 | -1.55 | -0.682 (inactive) |  | 
8 | COC(=O)[C@@H]1CC[C@H](C)[C@@H](c2ccc(C)cc2)N1C(=O)c1ccc(C=NOC(C)CN2CCCCc3nc(C)c(C)cc32)cc1 (some centres not stated) | 1.03 | -0.104 (inactive) | -0.725 (inactive) | 0.613 (inactive) | 0.642 (inactive) | 0.984 (inactive) | 0.419 (inactive) | -0.27 (inactive) | -0.0629 | 0.147 | -0.206 (inactive) | 0.51 | -1.76 | -3.03 (inactive) |  | 
9 | COC(=O)CC=C[C@H](C)[C@@H](OCc1ccccc1Br)C(C)C | -0.285 | -0.553 (inactive) | -2.19 (inactive) | -0.216 (inactive) | 0.274 (inactive) | -0.158 (inactive) | 0.824 (inactive) | 0.661 (inactive) | -1.89 | 0.157 | 0.864 (inactive) | -0.039 | -0.0811 | -0.388 (inactive) |  | 
10 | CC(C)[C@@H](OCc1ccccc1)[C@H](C)C=NO[C@H](C)c1cn([C@H](CO)Cc2ccccc2)nn1 | -1.01 | -3.51 (inactive) | -2.02 (inactive) | -0.926 (inactive) | -0.324 (inactive) | -2.3 (inactive) | -0.0325 (inactive) | -0.0205 (inactive) | -1.67 | -0.0287 | -0.2 (inactive) | 0.353 | 0.325 | -4.42 (inactive) |  | 
11 | CC(C)=CCCC(C)=CCON=C1[C@H]2CCn3c(=O)n(Cc4cc5c(cc4Cl)OCO5)c(=O)n3[C@H]2[C@H](O)[C@@H]2O[C@H]12 | -0.594 | -0.696 (inactive) | -0.738 (inactive) | 0.207 (inactive) | -0.471 (inactive) | -0.537 (inactive) | -0.464 (inactive) | -0.72 (inactive) | -0.357 | -0.224 | -0.0418 (inactive) | 0.208 | -1.17 | -1.16 (inactive) |  | 
12 | CC(C)[C@H](NC(=O)OC(C)(C)C)[C@@H](O)CC(=O)OC(C)(C)C | -0.811 | -0.448 (inactive) | 0.351 (inactive) | 0.0945 (inactive) | -0.506 (inactive) | 0.259 (inactive) | -1.69 (inactive) | -0.998 (inactive) | 0.496 | -0.102 | -0.182 (inactive) | -0.4 | -1.75 | -0.799 (inactive) |  | 
13 | CCN1C(=O)[C@H]2[C@H]3[C@H](O)[C@H](O)CC(=NOC[C@@H](C)[C@H](OCc4ccccc4)C(C)C)[C@@H]3CC[C@H]2C1=O | -0.725 | -4.63 (inactive) | -0.959 (inactive) | -0.613 (inactive) | 0.0525 (inactive) | -0.134 (inactive) | 1.03 (inactive) | 0.992 (inactive) | -0.989 | -0.0599 | 0.185 (inactive) | 0.757 | 0.605 | -6.43 (inactive) |  | 
14 | CC(C)CON=C1C[C@@H](O)[C@@H](O)[C@@H]2[C@@H]3C(=O)N(Cc4ccccc4)C(=O)[C@@H]3CC[C@@H]12 | 0.854 | -0.608 (inactive) | 0.334 (inactive) | -0.282 (inactive) | -0.495 (inactive) | 0.407 (inactive) | 0.426 (inactive) | 0.918 (inactive) | 0.731 | -0.242 | -0.347 (inactive) | -0.229 | -0.388 | -0.596 (inactive) |  | 
15 | C#CCCCON=C1C[C@@H](O)[C@@H](O)[C@@H]2[C@@H]3C(=O)N(c4cccc(Oc5ccccc5)c4)C(=O)[C@@H]3CC[C@@H]12 | 0.32 | -1.13 (inactive) | 0.47 (inactive) | 1 (inactive) | -0.601 (inactive) | -0.293 (inactive) | -0.146 (inactive) | -0.0303 (inactive) | 0.868 | 0.0153 | -0.0382 (inactive) | 0.481 | -1.96 | -5.65 (inactive) |  | 
16 | C=C(/C(=C/C[C@H](OC(=O)c1ccncc1)c1ccc(OCCO)cc1)c1cnc2ccccc2c1)C(C)C | 0.145 | -0.753 (inactive) | -0.777 (inactive) | -2.73 (inactive) | 0.85 (inactive) | 0.0942 (inactive) | -1.05 (inactive) | -1.02 (inactive) | 0.0076 | 0.13 | 0.782 (inactive) | 0.528 | -2.84 | -3.29 (inactive) | 0.118 (inactive) | -0.0461 (inactive)
17 | [N-]=[N+]=Nc1ccccc1C[C@@]1(C(N)=O)N=C(c2ccc(OCCCO)cc2)O[C@@H]1c1ccccc1 | -0.501 | -1.86 (inactive) | -0.6 (inactive) | -0.684 (inactive) | 0.218 (inactive) | -0.364 (inactive) | 0.289 (inactive) | -1.01 (inactive) | -0.652 | -0.0344 | 0.353 (inactive) | -0.649 | -2.14 | -4.43 (inactive) | -0.332 (inactive) | -0.449 (inactive)
18 | C=CCN1C(=O)[C@]2(O[C@H](CCn3cc(CCO)nn3)[C@@H]([Si](C)(C)c3ccc(OC)cc3)[C@@H]2C)c2cc(N3CCOC3=O)ccc21 | -0.0584 | -0.528 (inactive) | -0.368 (inactive) | -0.173 (inactive) | 0.614 (inactive) | 0.817 (inactive) | -0.815 (inactive) | -1.18 (inactive) | -0.789 | -0.124 | 0.0616 (inactive) | 0.57 | -2.7 | -5.66 (inactive) | -0.203 (inactive) | -0.5 (inactive)
